In PubChem BioAssay AID1259370 (Center for Chemical Genomics, University of Michigan, 2018):
Among all 94,000 compounds or so, about 680 (0.72%) were called active. The entries come from a sample that favours actives as a whole. Values without a mark were called inactive. No stated cut-off is given here; in the data, active means z-score above about 3.2; inactive means the rest.

Biological target: M-phase inducer phosphatase 2 (Homo sapiens) + Cyclin-dependent kinase 2 (Homo sapiens) + Cyclin-A2 (Homo sapiens) (UniProt P30305+P24941+P20248)
Experiment: primary biochemical HTRF screen for blockers of M-phase inducer phosphatase 2 binding to CDK2/cyclin A (AID 1259370)
Details: HTRF CDC25B-CDK2/CyclinA binding, anti-His/anti-Flag; stronger effect = higher value

Compound | z-score
NC(=O)C1CCN(C(=O)C(=O)c2c[nH]c3ccccc23)CC1 | -2.56
Cc1cc2c(c(=O)n1CC1CCCO1)C(c1cccc(Br)c1)C(C#N)=C(N)O2 (stereo not given) | -0.22
COC(=O)c1sc(=S)n(-c2ccc(Cl)cc2)c1C | -0.46
CC(c1ccccc1)N1CSC2=C(C#N)C(c3ccc(Cl)cc3)CC(=O)N2C1 (stereo not given) | 1.37
O=C(CC1Oc2ccccc2NC1=O)NCc1ccco1 (stereo not given) | -1.29
CCc1cc2c(cc3c(=O)n(CC(=O)NCCCOC)nc(CC)n32)s1 | -1.5
CCCCCCn1c(C2CCCO2)nc2ccccc21 (stereo not given) | -2.17
O=c1c2cccnc2n(Cc2ccc(F)cc2)c(=O)n1Cc1ccco1 | 0.9
Cc1cc(C)n(CCc2nc3c4ccccc4nc(SCC(=O)NCc4ccco4)n3n2)n1 | -1.06
CSC1=C(C#N)C(c2ccccc2C)CC(=O)N1 (stereo not given) | -0.39
CSc1nc(N/C=C(\C#N)C(=O)c2cccs2)n2nc(C)cc2n1 | -0.94
Cn1c(=O)c2c(ncn2CC(=O)NCC2CCCO2)n(C)c1=O (stereo not given) | -1.02
O=C1CCCN1CCCn1c(=O)[nH]c2ccccc2c1=O | -0.94
CCOc1cccc2c1N[C@@H](c1ccc(C(=O)O)cc1)[C@H]1CC=C[C@@H]21 | 11.8 (active)
O=C(O)c1ccc2nc(-c3ccccc3)[nH]c2c1 | -1.66
CCCCn1c(CCNC(=O)C(C)(C)C)nc2ccccc21 | 0.64
CCOC(=O)N1CCN(c2c(NCCN3CCN(c4cccc(Cl)c4)CC3)c(=O)c2=O)CC1 | -2.84
C#CCSc1nc2c(c(=O)[nH]1)C(c1ccc(OCCCC)cc1)CC(=O)N2 (stereo not given) | -1.04
O=C(c1cccnc1)N(c1ccc2oc(=O)sc2c1)S(=O)(=O)c1ccccc1 | -1.85
COc1cccc([C@@H]2Nc3ccc(S(=O)(=O)Nc4ccccc4)cc3[C@@H]3C=CC[C@@H]32)c1 | -1.16
COc1cccc(-c2cn3nc(C)sc3n2)c1 | -1.51
S=C(Nc1cccnc1)N1CCCN(Cc2ccc(Cl)cc2Cl)CC1 | 12 (active)
Cc1nn(C(C)C(=O)NCc2ccco2)c(=O)c2cc3occc3n12 (stereo not given) | -0.04
Cc1cc(C)cc(NS(=O)(=O)c2ccc3c(c2)n(C)c(=O)n3C)c1 | -1.42

Compound | z-score
N#Cc1c(-c2ccccc2)nc(SCCCCOc2ccc(Cl)cc2)[nH]c1=O | 4.75 (active)
CC(=O)Oc1cc2c(C(=O)N3CCN(c4ccccc4)CC3)c(C)oc2c2ccccc12 | 10.8 (active)
Cc1ccc(N(CC(=O)NC(C(C)C)C(C)C)S(C)(=O)=O)cc1Cl | -1.52
Cc1nc(N2CCCCC2)cc(N2CCN(S(=O)(=O)c3ccc(F)cc3)CC2)n1 | -1.52
CCOC(=O)Cc1nnc2c(Nc3cccc(Br)c3)nc3nonc3n12 | -0.4
CCOC(=O)N1CCC(C(N)=O)CC1 | -0.86
O=C(O)C1C2CCC(O2)C1C(=O)N1CCN(c2ccccc2)CC1 (stereo not given) | -0.45
O=C(CSc1ccc(-c2cccs2)nn1)N1CCCc2ccccc21 | -0.97
COc1cccc(C2CC(=O)N3CN(c4ccc(Br)cc4)CSC3=C2C#N)c1 (stereo not given) | 7.44 (active)
COc1cc(C2CC(=O)N3CN(c4ccc(Br)cc4)CSC3=C2C#N)ccc1O (stereo not given) | 0.91
CCN1CCN(c2c(C(=O)c3ccccc3)cnc3cc4c(cc23)OCCO4)CC1 | 2.74
CCOc1ccc(-c2cc(O)cc3sc(=O)oc23)cc1 | -1.8
CCn1c(SCC(=O)Nc2c(C)cc(C)cc2C)nc2c(c1=O)SCC2 | -0.71
O=C1c2cccc3cccc(c23)C(=O)N1c1cccc(O)c1 | -0.15
Cc1cc(OCC(=O)Oc2ccc(-n3cnnn3)cc2)cc(C)c1Cl | 0
Fc1ccc(C(Nc2ccccc2)c2nnc(-c3ccccc3)o2)cc1 (stereo not given) | 0.64
COCCOC(=O)C1=C(C)NC2=C(C(=O)C(C(=O)OC)C(C)C2)C1c1cccc(Br)c1 (stereo not given) | -0.35
O=C(/C=C/c1ccc(-c2ccccc2[N+](=O)[O-])o1)Nc1cc(Cl)c(Cl)cc1Cl | 3.71 (active)
O=C(CSCc1cnn(-c2ccccc2)c1-n1cccc1)Nc1ccc2c(c1)OCCO2 | -1.15
CCOC(=O)C1=C(C)NC2=C(C(=O)c3ccccc32)C1c1cccc(F)c1 (stereo not given) | -1.68
CCC(C)NC(=O)C1=CC(c2cccs2)=NS(=O)(=O)N1C (stereo not given) | -1.72
O=C(O)CSc1nc2ccccc2c(=O)n1Cc1ccco1 | -1.25
CCOc1cc(-n2cnnn2)c(OCC)cc1N | 14.4 (active)
CC1CCCC(NC(=O)c2cc3c(s2)-c2ccccc2OC3)C1C (stereo not given) | -0.62

Compound | z-score
c1cc(CNCc2ccc3c(c2)OCO3)ccn1 | -0.83
COc1cccc(OCC(O)Cn2c[n+](C)c3cc(C)c(C)cc32)c1 (stereo not given) | 0.54
Cc1ccc(CNc2n[nH]c(-c3ccco3)n2)cc1 | -1.84
CCn1c(COC)nc2ccccc21 | -0.64
CC(C)(C)c1cn2c3ccccc3n(CCN3CCOCC3)c2n1 | 0.1
COCCCn1c(SC2CCOC2=O)nc2c(sc3ccccc32)c1=O (stereo not given) | -3.05
COCCOC(=O)C1=C(C)Nc2nc3ccccc3n2C1c1cccc(F)c1 (stereo not given) | -1.51
O=C1c2ccccc2C(Nc2ccc3c(c2)OCCO3)N1c1ccc(Cl)cc1 (stereo not given) | 1.04
Cc1cccn2c(=O)c3cc(C(=O)NCc4cccs4)n(C)c3nc12 | -2.17
COc1ccc(OCC(O)CN2CCC(C)CC2)cc1 (stereo not given) | 1.91
COc1ccc(OC)c(C2CC(=O)N3CN(c4ccccc4OC)CSC3=C2C#N)c1 (stereo not given) | 3.41 (active)
O=C(Nc1ccc(O)c(-c2nc3ccccc3s2)c1)C(c1ccccc1)c1ccccc1 | -2.45
CC1=C(C(N)=O)C(c2cccc(O)c2)n2nc(SCc3ccccc3F)nc2N1 (stereo not given) | -0.38
Cc1ccc(NC(=O)CSc2nc(N)c3c4c(sc3n2)COC(C(C)C)C4)cc1 (stereo not given) | -24.7
COC(=O)C1=C(OC(=O)COc2ccccc2)c2ccccc2S(=O)(=O)N1C | -1.66
O=C(CN1CCN(c2ccccn2)CC1)c1ccc2c(c1)CCN2 | -2.4
CCc1cccc(-n2nnc(S(=O)(=O)c3ccc(C)cc3)c2C)c1 | -0.89
C=CCOc1cccc(C2c3c(oc4ccc(Cl)cc4c3=O)C(=O)N2CCCN2CCOCC2)c1 (stereo not given) | -1.86
CC1=Nc2ccccc2-c2nnc(SCc3ccccc3F)nc2O1 | -1.63
COc1ccc(OC)c(C2C(C#N)=C3N=C(N)c4ccccc4N3C3=C2C(=O)CCC3)c1 (stereo not given) | 0.51
CCOC(=O)c1sc(NC(=O)c2cc3ccccc3o2)c(C(=O)OCC)c1C | -1.55
C=CCN1C=C(OC(=O)COc2ccccc2)c2ccccc2S1(=O)=O | -2.21
COc1ccc(C(=O)Oc2ccc3c(C)cc(=O)oc3c2C(C)=O)cc1OC | 4.76
CCCc1nc(C)cc(N2CCOCC2)n1 | -1.62

Compound | z-score
C=C1c2cc(OCC)ccc2NC(=O)N1c1ccc(Cl)cc1 | -0.12
CCN1CCCC1CNC(=O)c1nnc(CS(=O)(=O)c2ccccc2)o1 (stereo not given) | 7.59 (active)
CC(C)S(=O)(=O)c1cscc1N/C=C(/C#N)C(=O)c1cccs1 | 8.41 (active)
Cc1nc(N)[nH]c(=O)c1Br | 0.46
CC(C)C(=O)Nc1sc2c(c1C(=O)O)CCCC2 | -2.62
CCSc1nc2c(c(=O)[nH]1)C(c1ccc(OC)c(Br)c1)CC(=O)N2 (stereo not given) | -0.2
Cc1cccc2c1Oc1nc(-c3ccccc3O)[nH]c(=O)c1C2 | -0.22
CN1CSC2=C(C#N)C(c3ccc(Br)cc3)CC(=O)N2C1 (stereo not given) | 1.4
COc1ccccc1-c1nnc(SCc2ccc(F)cc2)o1 | 1.82
CCOCCOC(=O)C1=C(C)NC2=C(C(=O)CCC2)C1c1ccc(OC(C)=O)cc1 (stereo not given) | -0.12
CC(C)CCNC(=O)C1CCC(CNc2c(N3CCC(C)CC3)c(=O)c2=O)CC1 (stereo not given) | -0.9
COc1ccc(C(=O)CC2(O)C(=O)N(C(C)C)c3ccccc32)c(OC)c1 (stereo not given) | -1
O=C(COc1ccc2c3c(c(=O)oc2c1)CCC3)OC1CCCCC1 | -1.13
ONC(=Nc1ccc2c(c1)OCO2)C(=Nc1ccc2c(c1)OCO2)NO | 20.3 (active)
O=C(OCC1CCCO1)c1c(-c2ccccc2)c(-c2ccccc2)n[nH]c1=O (stereo not given) | -1.18
Cc1cccc(N2CSC3=C(C#N)C(c4ccccc4C)CC(=O)N3C2)c1 (stereo not given) | 3.61 (active)
Cc1n[nH]c(=O)c2nn(-c3ccccc3)c(C)c12 | 0.76
COc1ccc(-c2ccc(Cc3nc(-c4ccc(OC)cc4)no3)cc2)cc1 | -3.73
Clc1ccc(C=NCc2cccnc2)c(Cl)c1 | 0.36
COc1ccc(-c2csc(-c3cc4c([nH]c3=O)CC(c3ccc(OC)c(OC)c3)CC4=O)n2)cc1 (stereo not given) | -1.19
CCOC(=O)c1c(CN(CC)CC)n(C)c2cc(Br)c(OC)cc12 | -0.02
Cn1c(=O)c2c(-c3cccc(Br)c3)n(C(CO)(CO)CO)cc2n(C)c1=O | 0.09
CCSc1nc(-c2ccc(Cl)cc2)c(C#N)c(=O)[nH]1 | -0.88
